High-throughput results as filed in PubChem.
TCR activator: Activators of T cell receptors: qHTS campaign. primary human leukocytes, anti-CD3, IL-2 HTRF, 48 h. Potency, µM (top dose mostly 9.22 µM), for the others: top-dose activation of IL-2 secretion, usual class: activators. 330,000 tested, under 10 active. AID 504894, 2011; note: % of control where 0% means no effect
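1) Mix primary human leukocytes, a-CD3 beads and compound. 2) Incubate 48 hr. 3) Add HTRF IL-2 reagents (a-IL-2-K, a-IL-2-d2).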
Mm-Cpn inhibitor: Inhibitors of TCP-1 ring complex (TRiC) of Methanococcus maripaludis (MmCpn): qHTS; purified Mm-Cpn ATPase, ADP Transcreener TR-FRET; Chaperonin Mm-Cpn (Methanococcus maripaludis); actives 0.031% (n = 330,000); Potency, µM (doses to about 76.9 µM), for the others: at the highest dose activity, negative = inhibition, usual class: inhibitors; note: potency is the fitted concentration of half-maximal effect; % is set by controls: 0 for no effect and ±100 for the full control effect; nearly all actives have a fitted effect of over 80% in size
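Purified archaeal Mm-CPN (25nM final) preincubated 10 min at 37degC with compound, then 10uM ATP for 30 min at 37degC; ADP measured by HTRF Transcreener TR-FRET; buffer 30 mM TRIS pH 7.4, 100mM KCl, 5mM MgCl2, 1mM DTT.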
B2AR arrestin: qHTS assay of beta-arrestin-biased ligands of beta2-adrenergic receptor; actives 0.02% (n = 330,000); AID 492947, 2010; beta-arrestin recruitment to beta2AR, cell-based reporter; Beta-2 adrenergic receptor (Homo sapiens), P07550; Potency, µM (titrated, usually from 46.1 µM), for inactives: at the top dose activation, most hits filed as activators;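 note: potency is the fitted concentration of half-maximal effect; 0% = DMSO controls and full agonism = EC100 isoproterenol or metaproterenol; nearly all actives have a fitted effect of over 65% in size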
Target sequence (P07550 whole entry, looked up): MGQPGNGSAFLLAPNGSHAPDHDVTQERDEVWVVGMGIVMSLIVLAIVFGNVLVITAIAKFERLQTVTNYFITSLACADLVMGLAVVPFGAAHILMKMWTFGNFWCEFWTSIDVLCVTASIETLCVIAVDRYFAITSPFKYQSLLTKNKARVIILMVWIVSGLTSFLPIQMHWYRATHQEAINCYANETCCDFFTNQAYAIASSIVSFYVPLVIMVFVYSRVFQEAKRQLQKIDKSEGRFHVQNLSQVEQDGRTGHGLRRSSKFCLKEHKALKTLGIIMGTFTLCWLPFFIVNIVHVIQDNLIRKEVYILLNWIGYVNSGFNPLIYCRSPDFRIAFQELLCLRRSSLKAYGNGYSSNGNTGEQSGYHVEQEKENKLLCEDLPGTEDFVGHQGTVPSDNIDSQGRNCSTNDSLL
CCT modulator: High-Throughput Screening for Modulators of Cytosolic Chaperonin Activity. purified chaperonin ATPase assay, HTRF ADP detection, 30 min. AID 651819, 2012. actives 0.3% (n = 360,000). activity change, % (test concentration not listed), hits read low; in the data active = activity change below about -30%; note: % is set by controls: 0 for no effect and ±100 for the full control effect
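Nucleotide hydrolysis assay: TRiC at 20–40 nM final (set by batch activity) with 10 uM ATP, 30 min at 37 °C, in presence of 76 uM compound. Detection by competitive ADP HTRF, 30 min ambient.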
TSHR antag: Antagonists of the Thyroid Stimulating Hormone Receptor: HTS campaign | TSHR-expressing cells, TSH-stimulated cAMP HTRF, 2 h; active compounds read low | activity change, negative = inhibition, % at 11.5 µM | Thyrotropin receptor (Homo sapiens), P16473 | actives 0.2% (n = 330,000);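 active = activity change below a set negative limit, meaning inhibition stronger than a set level, cut at about -70% in these data; inconclusive = activity change between two set negative limits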; note: % is set by controls: 0 for no effect and ±100 for the full control effect
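Inhibition of cAMP made by TSHR-expressing cells under TSH stimulation (4nM final, EC80; 2 h, 37 deg C) is quantified with a one-step lysis HTRF kit, anti-cAMP cryptate versus cAMP-d2.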
Starred values were filed as active, the others as inactive; ? = inconclusive; nt = no result given; [ ] = another dose, or the depositor's remark. Hits are enriched below; roughly 0.5% of the tested compounds scored in any of these assays. Unless noted, calls come from the whole dose curve; as a rule, active = well fitted curve in the direction sought with a large enough effect; inconclusive = small, poorly fitted or top-dose-only effect, or another doubt; inactive = no such curve, though single readings can be large; an effect the other way counts as inactive or inconclusive.

SMILES | TCR activator | Mm-Cpn inhibitor | B2AR arrestin | CCT modulator | TSHR antag
C(=NOCc1ccccc1)c1ccncc1 | -2.0% | nt | nt | -0.7 | nt
Fc1ccc(SCCc2ccncc2)cc1 | -0.2% | 0.6% | -1.0% | 0.7 | -2.1
COc1ccccc1-n1cnc2sc(C)c(C)c2c1=O | 8.8% | -2.5% | -0.5% | -94.0* | 0.5
O=C(Nc1ccccc1N1CCOCC1)c1ccccc1NS(=O)(=O)c1ccc(F)cc1 | 2.5% | -1.4% | -0.8% | -0.5 | 0.2
O=C(CN1C(=O)CCSc2ccccc21)Nc1ccccc1 | 2.8% | 1.2% | 0.1% | -3.1 | -2.3
CNC(=S)N1N=C(c2ccc(C)cc2)CC1c1ccc(OC)cc1 (configuration not stated) | 10.5% | -19.3% | -0.6% | -0.5 | -7.0
COc1cc(OC)c(NC(=O)Cn2cnc3sc(C)c(S(=O)(=O)N4CCOCC4)c3c2=O)cc1Cl | 1.9% | -7.3% | -0.2% | -1.0 | -97.2*
CC1=C/C(=N\OS(=O)(=O)c2ccccc2)C(C(C)C)=CC1=O | 1.6%[46.1 µM] | -2.6% | ? | 0.7 | -84.5*
C#Cc1ccc([C@@H]2C=C(C(=O)Nc3ccccc3)O[C@H](OCC)[C@H]2CCCO)cc1 | 0.2% | nt | -0.2% | 0.2 | -9.9
C=C1CCC2C(C)(C)[C@H](O)CC[C@@]2(C)[C@@H]1COc1cc(=O)oc2ccccc12 (some centres not stated) | 4.1% | -0.5% | -0.5% | 0.0 | -6.6
CCC(C)(C)NC(=O)CN(C(=O)c1ccc(N2CCCC2)nc1)c1ccc(F)cc1 | -2.4% | -0.3% | -0.6% | -0.3 | 10.7
CC1=C/C(=N\NC(=S)NCc2ccccc2)CC1 | nt | -2.5% | 7.08µM* | -1.9 | -2.6
O=C(O)CCCC(=O)Nc1ccc(Br)cc1 | -2.6% | -15.7% | -0.7% | -0.3 | 2.3
Cc1c(C(=O)c2ccc(F)cc2)c2ccccn2c1CCc1ccccn1 | 6.2% | 2.5% | 0.2% | 0.1 | 2.1
COc1ccc([C@H]2CC(=O)C[C@@H](CCn3cccn3)O2)cc1 | nt | nt | nt | -1.2 | nt
O=C(COC(=O)c1ccccc1Br)NCCN1C(=O)CSC1=O | 3.0% | -3.6% | 0.2% | -2.5 | 48.1
CCOC(=O)c1c(-c2ccccc2)nc2c(C)cccn12 | -2.0% | 0.3% | -0.9% | -118.9* | -2.4
COc1ccccc1-c1sc2cc3c(cc2c1C#Cc1ccccn1)OCO3 | 6.5% | 31.6µM* | -0.5% | 0.4 | 17.6
COc1ccc(/C=N/Nc2nc(C)cc(=O)[nH]2)cc1OC | nt | 0.8% | -0.7% | -2.9 | -9.1
O=C(COC(=O)/C=C/c1ccccc1Cl)NCCc1ccc(Cl)cc1Cl | 12.0%[46.1 µM] | 2.1% | 2.5% | -39.1* | -17.2
COc1cc(NC(=O)CSc2nc(=O)n(CCCN3CCOCC3)c3c2CCC3)cc(OC)c1 | 1.2% | -0.1% | 0.1% | -1.8 | 0.1
Cc1cc(C)n(-c2nc(NC(C)C)nc(NC(C)C)n2)n1 | 4.3% | 0.3% | 12.6µM* | -7.7 | 18.1
N#CC(C#N)=C1C=CC=CN1/C(=C\c1ccco1)C(=O)c1ccc(Cl)cc1 | 5.8%[46.1 µM] | ? | -0.2% | -2.3 | -83.8*
CC(=O)Nc1ccc(S(=O)(=O)NCCC(=O)NC2CCCCCC2)cc1 | -21.8% | 1.7% | -0.2% | -1.2 | 12.8
Cc1ccc(C)c(S(=O)(=O)NCCCN2CCOCC2)c1 | -1.3% | 0.6% | -0.3% | -1.1 | 0.8
SMILES | TCR activator | Mm-Cpn inhibitor | B2AR arrestin | CCT modulator | TSHR antag
COc1nc(OCC#N)nc(N2CCCCC2)n1 | nt | 2.6% | -0.9% | -0.4 | 11.5
CC1=C/C(=N\OS(=O)(=O)c2ccccc2)C(C)=CC1=O | -2.2% | -0.2% | -0.3% | 2.0 | -84.2*
CCN[C@H]1CN(CCCOC)S(=O)(=O)c2sc(S(N)(=O)=O)cc21 | 0.1% | 2.9% | -0.3% | 1.0 | 31.4
Cn1c(=O)c2c(SCC(=O)N3CCOCC3)nc(-c3ccccc3Cl)nc2n(C)c1=O | -4.8% | 0.9% | -1.0% | -30.2* | 2.8
COCCNc1cnn(-c2ccccc2)c(=O)c1Cl | -1.7% | -7.2% | -0.8% | 2.7 | -122.2*
CCOc1ccc(C(=O)Nc2ccc3c(c2)OCCO3)cc1OC | 0.6% | -0.1% | -0.6% | 1.1 | -1.0
Cc1ccc(C(=O)NC2CCN(CC(=O)Nc3ccccc3Cl)CC2)cc1 | 3.5% | 0.6% | -1.0% | -36.7* | -0.1
S=c1[nH]nc(-c2ccccn2)n1/N=C/c1cccs1 | 6.1%[46.1 µM] | -1.1% | -0.5% | -32.2* | 5.9
CC(NC(=O)COC(=O)c1cn(-c2ccccc2)nc1-c1cccs1)c1ccccc1 (configuration not stated) | 1.4% | 50.1µM* | -0.4% | -1.3 | -6.2
CCCCNc1c(-c2cccc(-c3ccc(OC)cc3)c2)nc2ccc(C)cn12 | -8.8% | -1.4% | -4.0% | -34.9* | -83.5*
CC(=O)NNC(=O)CC(=O)Nc1nc(C23CC4CC(CC(C4)C2)C3)cs1 | -4.1%[46.1 µM] | ? | -0.2% | 0.4 | -3.5
COc1ccc(C2=NS(=O)(=O)N(C)C(C(=O)N3CCC(C(N)=O)CC3)=C2)cc1 | 5.2% | 0.2% | 10.5% | -66.9* | 5.9
CCOC(=O)c1cnn(-c2ccc(NS(=O)(=O)c3ccc(Cl)cc3)cc2)c1C(F)(F)F | -1.3% | -1.7% | 5.1% | -97.7* | -15.8
Cc1c(-c2ccccc2)nc2ccccc2c1C(=O)OCC(=O)Nc1ncc(C(F)(F)F)cc1Cl | -1.0%[46.1 µM] | ? | -0.5% | -53.4* | -11.3
O=c1c2cc(Br)ccc2nc(-c2ccc([N+](=O)[O-])cc2)n1O | 0.1% | -1.3% | -0.1% | -0.2 | -9.5
Cc1cc(C)c(NC(=O)CCCC(=O)O)c(Cl)c1 | -0.6% | 0.9% | 0.1% | -50.1* | -0.8
CC1(C)Cc2c(sc(NC(=O)COc3ccccc3)c2C#N)C(C)(C)N1 | -4.2% | 0.2% | -0.1% | -0.5 | 17.5
O=C(CCCN1C(=O)C(c2ccccc2)Oc2cccnc21)NCCc1ccc(Cl)cc1 (configuration not stated) | -0.7% | -8.7% | 0.2% | -125.1* | -23.3
CCOC(=O)CN1N=C(/C=C/c2ccccc2)CCC1=O | 15.1% | nt | nt | -47.8* | nt
Cc1cc(C(=O)Cn2nc(C(=O)O)c3ccccc3c2=O)c(C)n1CC(F)(F)F | 2.6% | 0.1% | -0.4% | -3.4 | 33.9
CCN1/C(=C\c2ccc3cc(C)ccc3[n+]2CC)Sc2cc(C)c(C)cc21 | 9.1% | ? | 0.2% | -3.1 | -14.6
CC(=O)Nc1c(Cl)cc(Cl)c2c1Cc1cc(Cl)ccc1-2 | 4.2% | nt | nt | -47.9* | nt
COc1ccccc1C(=O)NCCC(=O)Nc1ccc(OC(F)(F)F)cc1 | -5.1% | -0.4% | -0.8% | -0.5 | -95.4*
Cc1cc(SCC(=O)c2ccc(O)c(O)c2)nc2ccccc12 | -1.3% | -0.5% | -0.6% | -0.8 | -7.1
O=C(NCCc1ccccc1)c1cccc2c1C(=O)N(C1CCCCC1)C2 | -16.9% | 2.0% | 0.3% | -1.4 | -5.0
